The structures appear in SMILES notation. Potency and affinity values are given separately.

The results in this text go back to ChEMBL document CHEMBL4513141, “CO-ADD screening of NIH (USA) - Clinical Collection” (2021).

The assay has as its system Klebsiella pneumoniae. To be noted: Concentration 20 uM; ASSAY_TEST Inhibition of Bacterial Growth; detection method Absorption (OD600); MEDIA CAMHB; plate type 384well; NBS; CORNING #3640; time 18 hr.
With `OC[C@H]1O[C@@H](Oc2cc(O)cc(/C=C/c3ccc(O)cc3)c2)[C@H](O)[C@@H](O)[C@@H]1O` [PICEID], the Inhibition (in general, the change of the read-out against control, counted positive when it falls) is on record as 6.92%.
With `CCN(CC)CCNC(=O)c1cc(Cl)c(N)cc1OC.Cl` the figure was 10.19%; with `CCOC(=O)OC(C)OC1=C(C(=O)Nc2ccccn2)N(C)S(=O)(=O)c2ccccc21` (stereo not given) [AMPIROXICAM], 12.2%; with `CCC(=O)O[C@]1(C(=O)CCl)[C@@H](C)C[C@H]2[C@@H]3CCC4=CC(=O)C=C[C@]4(C)[C@@]3(F)[C@@H](O)C[C@@]21C` [CLOBETASOL PROPIONATE], -2.85%.
As for `CN(CCOc1ccc(NS(C)(=O)=O)cc1)CCc1ccc(NS(C)(=O)=O)cc1` [DOFETILIDE], the Inhibition came out at 7.49%.
In the case of `Nc1ccc2cn[nH]c2c1` it was 2.93%.
For `Cl.O=C(c1ccc(OCCN2CCCCC2)cc1)c1c(-c2ccc(O)cc2)sc2cc(O)ccc12` [RALOXIFENE HYDROCHLORIDE], the Inhibition was determined as 7.01%.
With `COc1ccc(/C=C/C(=O)Nc2ccccc2C(=O)O)cc1OC` the figure was 8.22%; with `CC1(C)S[C@@H]2[C@H](/N=C/N3CCCCCC3)C(=O)N2[C@H]1C(=O)O` [AMDINOCILLIN], 18.13%.
With `C[C@]12C=CC(=O)C=C1CC[C@@H]1[C@@H]2C(=O)C[C@@]2(C)[C@H]1CC[C@]2(O)C(=O)CO` [PREDNISONE] the figure was 18.73%; with `C[C@@H](O)[C@H]1C(=O)N2C(C(=O)O)=C(S[C@@H]3CN[C@H](C(=O)N(C)C)C3)[C@H](C)[C@H]12` [MEROPENEM], 0.03%.
In the case of `CCc1cc(C(N)=S)ccn1` [ETHIONAMIDE] it was 13.14%.
With `COc1cc2nc(N(C)CCCNC(=O)C3CCCO3)nc(N)c2cc1OC` (stereo not given) [ALFUZOSIN], the Inhibition was -2.08%.
In the case of `Cc1ccsc1C(=CCCN1CCC[C@@H](C(=O)O)C1)c1sccc1C.Cl` [TIAGABINE HYDROCHLORIDE] it was 9.25%; in that of `CCc1nn(CCCN2CCN(c3cccc(Cl)c3)CC2)c(=O)n1CCOc1ccccc1.Cl` [NEFAZODONE HYDROCHLORIDE], 1.06%; in that of `Cl.c1ccc(CC2=NCCN2)cc1` [TOLAZOLINE HYDROCHLORIDE], 3.87%.
With `CN(C)CC[C@@H](c1ccc(Br)cc1)c1ccccn1.O=C(O)/C=C\C(=O)O` [DEXBROMPHENIRAMINE MALEATE], the Inhibition was -0.14%.
Take `CC(C)Cc1ccc(C(C)C(=O)O)cc1` (stereo not given) [IBUPROFEN]: the Inhibition was -1.68%.
In the case of `CC[C@]1(O)C[C@@H]2CN(CCc3c([nH]c4ccccc34)[C@@](C(=O)OC)(c3cc4c(cc3OC)N(C=O)[C@H]3[C@@](O)(C(=O)OC)[C@H](OC(C)=O)[C@]5(CC)C=CCN6CC[C@]43[C@@H]65)C2)C1.O=S(=O)(O)O` it was 3.74%; in that of `CC(=O)OCC(CCn1cnc2cnc(N)nc21)COC(C)=O` [FAMCICLOVIR], 11.51%.
In the case of `CC12CC3CC(C)(C1)CC(N)(C3)C2.Cl` [MEMANTINE HYDROCHLORIDE] it was 12.73%; in that of `CC(C)OC(=O)CCC/C=C\C[C@@H]1[C@@H](CC[C@@H](O)CCc2ccccc2)[C@H](O)C[C@@H]1O` [LATANOPROST], 18.51%; in that of `COC(=O)C1=C(C)NC(C)=C(C(=O)OCC(C)C)C1c1ccccc1[N+](=O)[O-]` (stereo not given) [NISOLDIPINE], 25.81%.
`CC1=C(C(=O)O)N2C(=O)[C@@H](NC(=O)[C@H](N)c3ccccc3)[C@H]2SC1.O` [CEPHALEXIN]: the Inhibition was found to be 2.49%.
In the case of `Cc1ccc(O)c([C@H](CCN(C(C)C)C(C)C)c2ccccc2)c1.O=C(O)C(O)C(O)C(=O)O` [TOLTERODINE TARTRATE] it was 6.3%; in that of `Cl.O=C1CN2Cc3c(ccc(Cl)c3Cl)N=C2N1` [ANAGRELIDE HYDROCHLORIDE], 18.04%; in that of `CN1CCN(CCCN2c3ccccc3Sc3ccc(C(F)(F)F)cc32)CC1.Cl.Cl` [TRIFLUOPERAZINE HYDROCHLORIDE], 10.06%.
In the case of `CCCC1O[C@@H]2C[C@H]3[C@@H]4CCC5=CC(=O)C=C[C@]5(C)[C@H]4[C@@H](O)C[C@]3(C)[C@]2(C(=O)CO)O1` (stereo not given in full) [BUDESONIDE] it was 10.57%; in that of `Clc1ccc2c(c1)C(N1CCNCC1)=Nc1ccccc1O2` [AMOXAPINE], 12.52%.
In the case of `Cc1cccc(C)c1NC(=O)C(C)N` (stereo not given) [TOCAINIDE] it was 13.74%.
